# MsrA inhibitor – bovine MsrA inhibition | purified bovine MsrA, absorbance read-out | inhibition, % at 15.5 µM | 360,000 tested, 0.75% active | AID 651718;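 also: 0% = vehicle wells with enzyme and 100% = reference inhibitor wells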
# ZTA counter – counter-screen for EBNA-1 inhibitors: inhibitors of Epstein-Barr virus ZTA; P03206; ZTA-DNA binding, fluorescence polarization; 320,000 tested, 0.15% active; inhibition, % at 11 µM; in the data active = inhibition above about 33%
# PP1 counter – PP1-alpha (human) inhibition in PP5 counter-screen; P62136; purified PP1alpha, OMFP fluorescence; inhibition, % at 6.7 µM; 320,000 tested, 0.9% active;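 active = inhibition above the mean inhibition of all tested compounds plus 3 SD, computed separately for each screening campaign, cut at about 15% in these data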
# Target sequence (P62136 whole entry, looked up): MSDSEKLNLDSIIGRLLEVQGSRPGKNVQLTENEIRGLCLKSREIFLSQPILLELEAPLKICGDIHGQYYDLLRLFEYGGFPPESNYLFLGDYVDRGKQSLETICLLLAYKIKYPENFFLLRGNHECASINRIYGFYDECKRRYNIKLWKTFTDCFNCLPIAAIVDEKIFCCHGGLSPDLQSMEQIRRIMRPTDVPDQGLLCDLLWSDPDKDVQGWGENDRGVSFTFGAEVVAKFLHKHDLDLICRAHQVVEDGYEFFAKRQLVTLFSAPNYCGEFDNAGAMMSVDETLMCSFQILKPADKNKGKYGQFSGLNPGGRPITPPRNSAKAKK
# EBNA-1 inh – blocks EBNA-1 binding to DNA. 300,000 tested, 0.34% active. inhibition, % at 14.8 µM. EBNA-1 DNA binding, fluorescence polarization. AID 1950; in the data active = inhibition above about 28%
# PP5 primary – PP5 (human) phosphatase inhibition; AID 1987; purified PP5c, OMFP substrate fluorescence; 320,000 tested, 0.18% active; inhibition, % at 6.7 µM; P53041;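 active = inhibition above the campaign's mean inhibition across all tested compounds plus 3 SD, cut at about 9.5% in these data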;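 also: 0% = DMSO only and 100% = 100 µM cantharidin control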
# bovine MsrA act – bovine methionine sulfoxide reductase A activation | purified bovine MsrA, absorbance read-out | activation, % at 10.6 µM | 360,000 tested, 0.3% active | AID 602163; in the data active = activation above about 7.5%;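 also: 0% = vehicle and 100% = reference activator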
# MsrA conf – confirmation of bovine MsrA inhibitors; shares compounds with MsrA inhibitor; purified bovine MsrA, absorbance read-out; inhibition, % at 15.5 µM; 2,300 tested, 41% active; AID 651822;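 also: coupled to thioredoxin reductase with NADPH and selenocystamine and DMSO as substrate; 0% = vehicle only and 100% = full effect of reference inhibitor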
# An asterisk follows results filed as active; / = no result given. Hits are enriched below; roughly 2.3% of the tested compounds scored in any of these assays. Rule as the data show it, unless noted: active = inhibition above about 4.5%; inactive = the rest.
SMILES,MsrA inhibitor,ZTA counter,PP1 counter,EBNA-1 inh,PP5 primary,bovine MsrA act,MsrA conf
O=C(O)CC1S/C(=N/N=C/C=C/c2ccccc2[N+](=O)[O-])NC1=O (configuration not stated),6.2*,3,-2,0,4,-4,6.3*
CCN(C(=O)CSc1nc2nc(C)cc(C)n2n1)c1ccccc1,4.8*,19,0,11,-3,-2,2
COc1ccc(OC)c(/C=N/N=C(\N)c2nonc2N)c1,2,-2,-3,13,0,-2,/
NS(=O)(=O)c1cccc(NC(=O)COC(=O)CC2CC3CCC2C3)c1 (configuration not stated),-1,2,-2,-2,1,-3,/
CCCCC[C@@H]1C=C(C(=O)O)[C@H](c2cccc(C)c2)N1S(=O)(=O)c1ccc(C)cc1,1,/,/,/,/,-4,/
CC(C)NC(=O)/C(C#N)=C/c1ccc2c(c1)OCCO2,6.3*,-3,7,1,1,-9,4
CN(C)/N=C/c1ccc([N+](=O)[O-])cc1[N+](=O)[O-],7.7*,-17,-6,4,0,-1,3
CCN(CC)c1ccc(/C=N/NS(=O)(=O)c2ccc(CNC(C)=O)cc2)cc1,6.2*,-7,-3,3,2,-4,2
C/C(=N\Nc1ccc(C(=O)O)cc1)c1ccc(Br)cc1,4.8*,12,5,-1,3,-4,6.4*
Cc1ccc(C(=O)N/N=C/c2ccc3c(c2)OCO3)o1,5.8*,14,-4,13,0,-7,5.7*
Nn1cnnc1N/N=C/c1ccc(F)cc1,0,1,-4,-7,-1,7,/
COc1ccc(-c2cc(C(F)F)n3ncc(C(=O)n4ccnc4C)c3n2)cc1,4.7*,-4,-3,3,0,-10,11*
Cc1cc(C)c[n+](-c2[nH]c(=O)sc2/C=N/N=C(\[O-])c2cccnc2)c1,5.6*,4,1,-7,-1,-10,4
O=C(NCCO)c1ccc(Oc2ccc(C(F)(F)F)cc2[N+](=O)[O-])cc1,0,6,-1,3,2,-1,/
Cc1cccc(NC(=O)/C(C#N)=C\c2cc(C)n(-c3ccc(C(=O)O)cc3)c2C)c1,4.7*,0,1,-8,1,-4,4
CCOC(=O)N1CCN(CC(=O)c2ccc(O)c(C)c2O)CC1,2,3,2,-7,-2,-3,/
CCOC(=O)N[C@H](C(=O)N1CCC[C@H]1C(=O)NC1CCCC1)C1CCCCC1,1,/,/,/,/,/,/
CCN(CC)c1ccc(/C=N/NS(=O)(=O)c2cccc([N+](=O)[O-])c2)cc1,5.4*,7,-2,-4,1,-7,3
FC(F)(F)c1ccc(C2[C@H]3CN(Cc4ccc(-c5ccccc5)cc4)[C@H](c4ccccc4)C34CC2(c2cccnc2)C4)cc1 (some centres not stated),-1,3,3,9,1,/,/
O=C(NC(=S)NNC(=O)c1cc2ccccc2cc1O)c1ccco1,6.5*,6,6,7,-1,-8,4
C#CCOCCOCCOCCNc1nc(N2CCN(C(=O)CCCCCCCCCCNC(=O)[C@@H](CCC(=O)O)n3cc(CCCCCN)nn3)CC2)nc(N2CCN(C(=O)CCCCCCCCCCNC(=O)[C@@H](CCC(=O)O)n3cc(CCCCCN)nn3)CC2)n1,1,20,5,6,1,1,/
COc1ccc(NC(=O)CSc2sc3c(O)cc(=O)[nH]c3c2C#N)c(OC)c1,2,-2,13,3,1,-5,/
CCC(=O)/C=C1/Sc2ccccc2N1CC,8.2*,6,-2,-3,0,-9,4
CC[n+]1c(/C=C(\C)OC)sc2ccccc21,5.8*,/,/,/,/,-12,5.0*
CN(C)c1ccc(/C=N/NC(=O)c2ccc3c(c2)OCO3)cc1,6.9*,/,/,/,/,-5,5.5*
SMILES,MsrA inhibitor,ZTA counter,PP1 counter,EBNA-1 inh,PP5 primary,bovine MsrA act,MsrA conf
Cc1cccc(OCC(=O)Nc2nccs2)c1C,-1,4,1,1,-1,-3,/
COc1cc(/C=C2/NC(=O)NC2=O)cc(Br)c1OCc1cccc(C(=O)O)c1,5.9*,4,-4,-16,3,4,3
CCCC1(c2ccccc2)NC(=O)N(CCN2C(=O)c3ccccc3C2=O)C1=O (configuration not stated),/,-17,-7,-13,0,7,/
COc1ccccc1/C=C(/C(=O)OCC(=O)Nc1cc(C)ccc1C)c1ccccc1,1,-24,1,-19,3,1,/
COc1ccc(/C=C\C(=O)c2c(O)ccc3c(C)cc(=O)oc23)cc1OC,5.2*,4,1,-7,1,-3,4
Cc1ccc(/C=N\NC(=O)c2ccc3c(c2)OCO3)o1,4.9*,3,-3,0,2,-8,5.4*
CC1=C(c2ccc(F)cc2)[N+](=O)C(C)(C)N1[O-],4.8*,-9,-1,4,1,-11,0
O=C(N/N=C/c1ccncc1)c1sc2ccccc2c1Cl,1,-1,1,2,-2,-2,/
